Experimental data from the supplement of paper PMC10849652.
Targets with a hit are over-represented here; the source holds about 7,900 in all. About 0.6% of all pairs of compound and target were hits. Unmarked numbers belong to inactive results.

Legend:
Test in all cases: log2 fold change, soluble protein after heating vs DMSO (PISA); higher = thermal stabilisation; K562 cells, 10 uM, 30 min; active = over 0.2 and 3.5 SD of the protein, either way, in both replicates (recomputed)
[1] = compound: C#Cc1cccc(Nc2ncnc3cc(OCCOC)c(OCCOC)cc23)c1 [erlotinib]
Outline: (§1)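 Soluble protein was quantified by TMTpro 16plex LC-MS/MS after channel sums were equalised. It was obtained as the supernatant after 21,000xg for 90 min from pooled aliquots of K562 cells (2×10^6 cells/mL, 10 μM compound, 30 min) heated for 3 min across 48°C-58°C and extracted in PBS with 0.5% NP-40 at 4°C. Thermal stability values are relative to control samples and come from duplicates. They are given as log2 fold changes.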

[2] = compound: C/C(=N\NC(=O)C1=CC(=CC=C1)S(=O)(=O)N2CCOCC2)/C3=C(C=CC(=C3)Cl)O
Outline: as §1

[3] = compound: C1=CC(=C(C=C1Cl)C2=NC3=NC=CN=C3C(=N2)NC4=CC=NC=C4)F
Outline: as §1

[4] = compound: C1=CC(=CC=C1C2=NC3=C(N2)C=C(C=C3)C(=O)N)OC4=CC=C(C=C4)Cl
Outline: as §1

[5] = compound: C1=CC2=C(C=CC(=C2)/C=C\3/C(=O)NC(=NCC4=CC=CS4)S3)N=C1
Outline: as §1

[6] = compound: C1=CC2=NC=CN=C2C=C1/C=C/3\C(=O)NC(=O)S3
Outline: as §1

[7] = compound: C1=CC=C(C=C1)C2=NC(=C(N2)C3=CC=NC=C3)C4=CC(=C(C=C4)Cl)O
Outline: as §1

[8] = compound: C1=CC=C2C(=C1)C3=NNC4=CC=CC(=C43)C2=O
Outline: as §1

[9] = compound: C1CCN(C1)C(=O)NC2=CC=CC(=C2)NC3=NC=C(C(=N3)NCCC4=CN=CN4)Br
Outline: as §1

[10] = compound: C1CN(CCC1(CC2=CC=C(C=C2)Cl)N)C3=NC=NC4=C3C=CN4
Outline: as §1

Sequence of UniProt Q9UKL0 (Q9UKL0 whole entry, looked up): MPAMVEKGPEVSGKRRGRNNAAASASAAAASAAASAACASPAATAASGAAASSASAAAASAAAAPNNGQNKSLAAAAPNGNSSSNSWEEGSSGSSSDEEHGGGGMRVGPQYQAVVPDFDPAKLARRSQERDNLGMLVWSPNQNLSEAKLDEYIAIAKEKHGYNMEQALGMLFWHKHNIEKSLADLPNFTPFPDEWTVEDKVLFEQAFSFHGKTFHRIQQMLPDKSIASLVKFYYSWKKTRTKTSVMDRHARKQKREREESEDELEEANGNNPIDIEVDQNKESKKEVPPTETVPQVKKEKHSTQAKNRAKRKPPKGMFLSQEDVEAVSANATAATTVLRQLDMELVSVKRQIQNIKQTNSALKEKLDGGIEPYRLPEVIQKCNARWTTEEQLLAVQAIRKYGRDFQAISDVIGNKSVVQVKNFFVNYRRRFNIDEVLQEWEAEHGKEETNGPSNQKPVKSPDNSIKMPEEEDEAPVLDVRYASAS
Sequence of UniProt Q8TD22 (Q8TD22 whole entry, looked up): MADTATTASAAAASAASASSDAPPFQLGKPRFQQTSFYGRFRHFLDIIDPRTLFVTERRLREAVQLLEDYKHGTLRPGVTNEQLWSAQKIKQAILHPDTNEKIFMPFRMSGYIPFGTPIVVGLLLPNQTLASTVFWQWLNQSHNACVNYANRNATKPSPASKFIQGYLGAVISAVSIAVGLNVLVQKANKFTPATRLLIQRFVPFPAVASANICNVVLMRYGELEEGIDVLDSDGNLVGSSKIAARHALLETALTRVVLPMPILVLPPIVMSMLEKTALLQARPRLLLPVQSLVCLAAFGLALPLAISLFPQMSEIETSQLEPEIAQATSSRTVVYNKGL
Sequence of UniProt Q9NSI8 (Q9NSI8 whole entry, looked up): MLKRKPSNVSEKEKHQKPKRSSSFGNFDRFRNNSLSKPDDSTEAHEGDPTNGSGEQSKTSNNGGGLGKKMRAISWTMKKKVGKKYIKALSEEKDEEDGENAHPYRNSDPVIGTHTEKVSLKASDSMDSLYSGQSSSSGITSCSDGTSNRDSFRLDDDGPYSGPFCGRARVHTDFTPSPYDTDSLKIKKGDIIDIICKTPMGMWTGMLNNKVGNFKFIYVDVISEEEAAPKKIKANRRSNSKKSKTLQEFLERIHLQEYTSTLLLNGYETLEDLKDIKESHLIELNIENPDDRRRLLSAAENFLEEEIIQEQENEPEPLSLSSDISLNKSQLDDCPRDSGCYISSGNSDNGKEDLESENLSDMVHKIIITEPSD
Sequence of UniProt Q7Z6E9 (Q7Z6E9 whole entry, looked up): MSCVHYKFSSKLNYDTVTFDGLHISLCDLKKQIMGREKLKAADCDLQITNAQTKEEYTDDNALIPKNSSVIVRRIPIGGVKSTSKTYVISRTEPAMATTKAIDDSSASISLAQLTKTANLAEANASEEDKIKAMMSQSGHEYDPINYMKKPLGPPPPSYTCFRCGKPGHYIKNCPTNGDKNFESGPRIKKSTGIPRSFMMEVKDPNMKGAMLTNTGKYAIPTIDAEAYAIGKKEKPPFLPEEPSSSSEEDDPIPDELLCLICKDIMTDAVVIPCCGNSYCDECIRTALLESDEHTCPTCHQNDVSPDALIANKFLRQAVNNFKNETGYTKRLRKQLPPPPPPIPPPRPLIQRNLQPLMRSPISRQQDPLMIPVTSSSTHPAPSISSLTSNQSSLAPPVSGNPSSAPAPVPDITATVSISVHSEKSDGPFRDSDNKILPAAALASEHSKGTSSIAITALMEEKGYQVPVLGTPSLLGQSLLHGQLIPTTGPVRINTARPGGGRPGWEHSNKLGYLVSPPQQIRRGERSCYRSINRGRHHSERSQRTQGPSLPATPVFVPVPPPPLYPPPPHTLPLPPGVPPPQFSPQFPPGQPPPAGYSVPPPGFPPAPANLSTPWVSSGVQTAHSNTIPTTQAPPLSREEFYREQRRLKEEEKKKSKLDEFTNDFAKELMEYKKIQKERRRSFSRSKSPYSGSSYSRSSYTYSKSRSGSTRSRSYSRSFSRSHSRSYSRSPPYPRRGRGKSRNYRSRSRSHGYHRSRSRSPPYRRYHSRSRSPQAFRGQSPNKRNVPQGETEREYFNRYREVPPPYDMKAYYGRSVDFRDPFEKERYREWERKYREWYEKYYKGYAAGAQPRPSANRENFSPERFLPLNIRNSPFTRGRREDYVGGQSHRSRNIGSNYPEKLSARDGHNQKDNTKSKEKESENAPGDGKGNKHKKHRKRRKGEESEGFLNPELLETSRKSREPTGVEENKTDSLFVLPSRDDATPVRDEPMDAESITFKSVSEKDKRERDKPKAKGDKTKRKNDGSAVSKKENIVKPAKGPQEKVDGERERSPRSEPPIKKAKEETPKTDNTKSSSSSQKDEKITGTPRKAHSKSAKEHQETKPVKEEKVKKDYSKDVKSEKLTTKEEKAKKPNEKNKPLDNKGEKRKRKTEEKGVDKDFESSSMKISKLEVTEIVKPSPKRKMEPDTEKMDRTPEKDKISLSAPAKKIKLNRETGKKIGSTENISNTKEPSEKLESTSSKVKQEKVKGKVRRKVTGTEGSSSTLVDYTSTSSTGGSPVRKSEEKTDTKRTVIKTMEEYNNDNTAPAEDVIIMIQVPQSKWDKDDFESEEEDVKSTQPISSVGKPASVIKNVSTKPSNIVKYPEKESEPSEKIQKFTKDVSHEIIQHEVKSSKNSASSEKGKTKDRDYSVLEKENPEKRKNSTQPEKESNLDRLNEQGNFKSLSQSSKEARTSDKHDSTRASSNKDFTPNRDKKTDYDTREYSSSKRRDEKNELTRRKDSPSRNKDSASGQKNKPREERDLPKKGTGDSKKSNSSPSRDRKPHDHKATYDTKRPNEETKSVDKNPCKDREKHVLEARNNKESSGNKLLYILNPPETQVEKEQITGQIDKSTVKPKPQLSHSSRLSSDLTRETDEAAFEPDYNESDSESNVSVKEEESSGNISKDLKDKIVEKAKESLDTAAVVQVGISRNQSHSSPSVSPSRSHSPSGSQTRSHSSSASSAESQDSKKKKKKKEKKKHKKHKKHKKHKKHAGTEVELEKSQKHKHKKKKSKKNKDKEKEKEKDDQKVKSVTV
Sequence of UniProt Q8N5L8 (Q8N5L8 whole entry, looked up): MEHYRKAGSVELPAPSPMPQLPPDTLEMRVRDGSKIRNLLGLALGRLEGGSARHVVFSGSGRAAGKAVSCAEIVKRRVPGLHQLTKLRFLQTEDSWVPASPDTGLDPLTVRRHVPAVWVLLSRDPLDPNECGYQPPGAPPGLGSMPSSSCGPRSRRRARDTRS
Sequence of UniProt Q6NUM9 (Q6NUM9 whole entry, looked up): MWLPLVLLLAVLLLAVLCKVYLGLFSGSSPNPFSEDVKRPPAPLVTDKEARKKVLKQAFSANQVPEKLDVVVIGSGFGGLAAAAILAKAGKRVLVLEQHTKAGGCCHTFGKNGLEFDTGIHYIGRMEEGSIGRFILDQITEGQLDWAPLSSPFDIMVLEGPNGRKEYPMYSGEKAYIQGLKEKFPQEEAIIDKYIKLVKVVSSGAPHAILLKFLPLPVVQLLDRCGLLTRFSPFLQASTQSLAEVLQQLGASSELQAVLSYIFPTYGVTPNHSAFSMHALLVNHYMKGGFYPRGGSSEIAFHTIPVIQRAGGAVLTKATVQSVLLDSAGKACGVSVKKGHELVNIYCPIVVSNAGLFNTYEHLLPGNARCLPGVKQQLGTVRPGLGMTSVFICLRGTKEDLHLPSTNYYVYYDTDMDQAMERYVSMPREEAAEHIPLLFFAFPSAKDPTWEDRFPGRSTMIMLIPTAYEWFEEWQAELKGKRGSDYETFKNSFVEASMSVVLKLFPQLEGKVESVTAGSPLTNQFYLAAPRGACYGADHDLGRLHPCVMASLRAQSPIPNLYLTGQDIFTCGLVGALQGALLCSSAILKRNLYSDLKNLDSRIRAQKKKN
Sequence of UniProt Q5T8P6 (Q5T8P6 whole entry, looked up): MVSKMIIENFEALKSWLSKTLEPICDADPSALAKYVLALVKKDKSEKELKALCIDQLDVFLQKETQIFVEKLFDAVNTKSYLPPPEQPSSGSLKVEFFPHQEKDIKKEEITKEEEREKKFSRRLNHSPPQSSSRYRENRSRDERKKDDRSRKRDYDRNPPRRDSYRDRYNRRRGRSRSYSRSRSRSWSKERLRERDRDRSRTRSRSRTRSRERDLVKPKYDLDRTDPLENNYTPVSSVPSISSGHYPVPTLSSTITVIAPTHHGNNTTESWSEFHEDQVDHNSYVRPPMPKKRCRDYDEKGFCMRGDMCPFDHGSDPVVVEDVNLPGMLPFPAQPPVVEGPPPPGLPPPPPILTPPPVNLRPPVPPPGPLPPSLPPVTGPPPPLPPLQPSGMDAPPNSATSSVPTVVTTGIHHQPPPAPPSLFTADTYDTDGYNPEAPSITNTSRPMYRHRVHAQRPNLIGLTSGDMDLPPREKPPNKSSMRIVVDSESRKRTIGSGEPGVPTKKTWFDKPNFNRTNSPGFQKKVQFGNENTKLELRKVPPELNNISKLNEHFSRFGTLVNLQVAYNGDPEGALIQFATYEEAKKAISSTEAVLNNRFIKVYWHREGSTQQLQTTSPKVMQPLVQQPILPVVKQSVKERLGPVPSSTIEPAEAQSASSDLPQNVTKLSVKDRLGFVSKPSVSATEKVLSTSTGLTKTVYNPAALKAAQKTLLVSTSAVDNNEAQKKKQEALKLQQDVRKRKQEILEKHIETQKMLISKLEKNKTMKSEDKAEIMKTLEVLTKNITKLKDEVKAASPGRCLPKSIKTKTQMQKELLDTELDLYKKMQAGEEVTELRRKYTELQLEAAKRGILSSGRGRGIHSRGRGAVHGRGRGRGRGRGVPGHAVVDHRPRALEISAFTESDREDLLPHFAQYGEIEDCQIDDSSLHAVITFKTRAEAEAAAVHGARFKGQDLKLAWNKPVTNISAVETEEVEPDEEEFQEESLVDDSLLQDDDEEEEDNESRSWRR
Sequence of UniProt Q9H6H4 (Q9H6H4 whole entry, looked up): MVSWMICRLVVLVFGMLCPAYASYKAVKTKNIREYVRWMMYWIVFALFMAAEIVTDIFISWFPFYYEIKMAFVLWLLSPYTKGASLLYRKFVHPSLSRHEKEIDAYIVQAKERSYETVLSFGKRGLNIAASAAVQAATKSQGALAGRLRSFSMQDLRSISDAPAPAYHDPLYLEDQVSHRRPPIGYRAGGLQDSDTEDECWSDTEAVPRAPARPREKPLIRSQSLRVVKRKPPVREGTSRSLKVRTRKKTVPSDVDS

Target | log2 fold change [1] | log2 fold change [2] | log2 fold change [3] | log2 fold change [4] | log2 fold change [5] | log2 fold change [6] | log2 fold change [7] | log2 fold change [8] | log2 fold change [9] | log2 fold change [10]
RBM26 isoform 2 (UniProt Q5T8P6) | 0.174 | 0.216 | 0.25 | -0.004 | -0.018 | 0 | 0.113 | 0.002 | -0.027 | 0.012
SCAF8 isoform 2 (UniProt Q9UPN6) | 0.203 | 0.051 | 0.048 | 0.034 | 0.124 | -0.028 | 0.298 | 0.069 | -0.031 | -0.036
SHCBP1 (UniProt Q8NEM2) | -0.013 | -0.029 | -0.027 | 0.018 | 0.137 | 0.028 | -0.104 | 0.054 | 0.127 | -0.128
REEP4 (UniProt Q9H6H4) | -0.024 | 0.027 | -0.049 | 0.026 | -0.018 | 0.005 | 0.063 | -0.04 | 0.047 | -0.081
RALY (UniProt Q9UKM9) | 0.018 | -0.072 | -0.541 | 0.189 | -0.144 | 0.154 | -0.11 | 0.038 | 0.008 | -0.22
RCOR1 (UniProt Q9UKL0) | 0.033 | 0.069 | -0.043 | -0.056 | 0.134 | -0.013 | 0.076 | -0.011 | -0.006 | -0.043
RBM25 (UniProt P49756) | 0.142 | -0.037 | -0.039 | -0.025 | -0.014 | 0.055 | -0.012 | -0.008 | -0.076 | -0.137
SASH1 (UniProt O94885) | -0.013 | 0.12 | 0.145 | -0.01 | -0.104 | -0.009 | 0.005 | 0.107 | -0.041 | -0.079
RPA3 (UniProt P35244) | -0.007 | 0.156 | 0.084 | 0.008 | -0.058 | -0.007 | 0.115 | 0.032 | -0.128 | -0.027
RBIS (UniProt Q8N0T1) | -0.051 | 0.015 | -0.038 | 0.044 | 0.007 | 0.031 | -0.121 | -0.083 | 0.037 | -0.093
SART3, A0A499FI31 | -0.034 | 0.058 | 0.102 | 0.032 | 0.032 | 0.084 | -0.004 | -0.045 | -0.078 | -0.014
SETD3 (UniProt Q86TU7) | 0.01 | -0.007 | 0.04 | 0.009 | 0.06 | 0.002 | 0.031 | 0.004 | -0.015 | 0.044
SH3GL1 (UniProt Q99961) | 0.024 | 0.068 | 0.013 | 0.003 | 0.058 | 0.022 | 0.019 | 0.004 | -0.047 | -0.045
SEC24A (UniProt O95486) | 0.084 | 0.097 | 0.031 | -0.018 | 0.033 | -0.022 | 0.036 | 0.022 | -0.026 | 0.011
RPP25L (UniProt Q8N5L8) | 0.274 (active) | -0.004 | -0.029 | 0.031 | -0.001 | 0.041 | 0.014 | -0.065 | 0.01 | 0.01
SAMSN1 isoform 3 (UniProt Q9NSI8) | 0.027 | 0.012 | -0.006 | 0.001 | 0.037 | 0.021 | -0.009 | -0.022 | 0.007 | -0.114

Target | log2 fold change [1] | log2 fold change [2] | log2 fold change [3] | log2 fold change [4] | log2 fold change [5] | log2 fold change [6] | log2 fold change [7] | log2 fold change [8] | log2 fold change [9] | log2 fold change [10]
SAFB2 (UniProt Q14151) | 0.015 | -0.135 | -0.294 | 0.071 | -0.148 | 0.049 | 0.014 | -0.015 | -0.037 | -0.041
RBBP6 (UniProt Q7Z6E9) | -0.01 | 0.005 | 0.014 | -0.034 | -0.037 | 0 | 0.025 | -0.005 | -0.067 | 0.003
RNASET2 (UniProt O00584) | 0.027 | -0.007 | -0.006 | 0.002 | 0.012 | -0.014 | -0.001 | -0.027 | 0.034 | 0.052
RABGAP1L isoform 3 (UniProt Q5R372) | 0.087 | 0.052 | 0.161 | -0.021 | 0.029 | 0.033 | -0.001 | 0.035 | 0.004 | 0.007
SIRT2 (UniProt Q8IXJ6) | 0.03 | 0.055 | 0.001 | 0.054 | -0.113 | 0.017 | 0.051 | 0.029 | 0.025 | 0.016
SFXN5 (UniProt Q8TD22) | -0.077 | 0.09 | -0.02 | 0.082 | -0.003 | 0.023 | 0.081 | -0.001 | -0.066 | -0.045
RNF14 (UniProt Q9UBS8) | -0.006 | 0.038 | 0.048 | 0.043 | 0.015 | -0.019 | 0.014 | -0.029 | 0.002 | 0.071
SGPL1 (UniProt O95470) | -0.038 | -0.019 | -0.088 | -0.047 | 0.05 | -0.029 | 0.01 | -0.001 | -0.035 | -0.145
RPS5 (UniProt P46782) | -0.149 | -0.087 | -0.193 | 0.038 | -0.047 | -0.045 | -0.003 | 0.008 | 0.022 | -0.125
RPTOR (UniProt Q8N122) | -0.034 | 0.075 | 0.036 | -0.037 | 0.039 | 0.003 | -0.038 | -0.031 | -0.042 | -0.027
ROMO1 (UniProt P60602) | 0.016 | -0.092 | 0.045 | -0.01 | -0.009 | 0.018 | 0.008 | 0.003 | 0.039 | 0.001
RETSAT (UniProt Q6NUM9) | 0.044 | -0.149 | 0.132 | 0.502 (active) | 0.052 | 0.002 | 0.056 | 0.144 | -0.126 | 0.194
RABGGTA (UniProt Q92696) | 0.068 | 0.018 | 0.065 | 0.001 | 0.063 | 0.025 | 0.036 | 0.043 | 0.005 | 0.122
SCAMP2 (UniProt H3BUB6) | 0.182 | -0.331 | -0.143 | 0.039 | 0.372 | -0.163 | -0.281 | -0.143 | 0.218 | -0.003
SIDT2 isoform 2 (UniProt Q8NBJ9) | 0.007 | 0.026 | -0.027 | 0.004 | 0.042 | 0.087 | -0.053 | 0.038 | 0.002 | 0.053
